Screening results (PubChem)
A selection follows.
aSyn 5UTR act: Activators via SNCA 5'UTR binding, MLPCN; activity score, % (tested at 7.5 µM), hits read low; alpha-synuclein 5'UTR reporter, activators screen; hit rate 7.1% among 300,000; AID 1814, 2009; in the data active means activity score below about -60%
Large screens that a line does not name were inactive.

N#Cc1cc2c([nH]c1=S)CCCCCC2	aSyn 5UTR act -71.3
Cc1ccc(C(=O)Nc2ccc(N3CCOCC3)cc2)cc1	aSyn 5UTR act -95
C=CCN=Cc1sc2ccc(OCC)cc2c1O	aSyn 5UTR act -115
Cc1cccc(-n2cnc(C(=O)N/N=C/c3ccccc3)c2)n1	aSyn 5UTR act -78
CNC(=O)/C(C#N)=C/c1ccc(-c2ccc(Cl)cc2)o1	aSyn 5UTR act -125.0
Brc1ccc(C2=CC(c3cccs3)n3ncnc3N2)cc1 (stereo not given)	aSyn 5UTR act -107
COc1ccc(C(=O)Nc2cc3c4c(c2)CC(=O)N4CCC3)c(OC)c1	aSyn 5UTR act -90
COC(=O)C(Cc1ccc(OC(=O)c2ccccc2Cl)cc1)N1Cc2ccccc2C1=O (stereo not given)	aSyn 5UTR act -88
Cn1c(SCc2cccc(F)c2)nnc1-c1ccccn1	aSyn 5UTR act -142
C/C(=N\Nc1ccccc1[N+](=O)[O-])c1ccc(N2CCOCC2)cc1	aSyn 5UTR act -82.3
Fc1ccc(F)c(C2=NNC(=Nc3ccccc3F)SC2)c1	aSyn 5UTR act -110
O=C(Nc1ccc(F)cc1)Nc1ccc2c(c1)CCC2	aSyn 5UTR act -120
O=C(Nc1ccc(S(=O)(=O)N2CCCCCC2)cc1)c1[nH]ncc1[N+](=O)[O-]	none
Cc1ccc(NC(=S)NCCC2=CCCCC2)cc1	aSyn 5UTR act -137
COc1ccc(Cc2nc3ccc(C(=O)N4CCOCC4)cc3o2)cc1	aSyn 5UTR act -125
Cc1cc(N/N=C/c2cccc(Br)c2)nc2ccccc12	aSyn 5UTR act -241
Cc1ccc(-c2nnc3c(C(F)(F)F)nc4ccccc4n23)cc1	none
Cn1c(=N)n(CC(=O)c2cccs2)c2ccccc21	aSyn 5UTR act -92.1
O=[N+]([O-])c1ccc(Cl)c(S(=O)(=O)Nc2cccc(-c3ccc(N4CCOCC4)nn3)c2)c1	aSyn 5UTR act -108
COc1ccc(/C=C/C(=O)c2ccc(OC)cc2OC)cc1	aSyn 5UTR act -114
Cc1nc2c(oc3ccccc32)c(=O)o1	aSyn 5UTR act -84
CC(C)(C)c1ccc(OCCCC(=O)Nc2ccc(S(N)(=O)=O)cc2)cc1	aSyn 5UTR act -146
CN(C)c1ccc(N/C=C/C(=O)C(C)(C)C)cc1	aSyn 5UTR act -78
CC(Sc1nnc(-c2cccnc2)n1-c1ccccc1)C(=O)NCc1ccc2c(c1)OCO2 (stereo not given)	aSyn 5UTR act -71
CCC(=O)Nc1nc(-c2ccc3c(c2)CC(C)N3S(C)(=O)=O)cs1 (stereo not given)	aSyn 5UTR act -70
CCOc1ccc(/C=N/NC(=O)c2cc3c(OC)cc(OC)c(OC)c3[nH]2)cc1	aSyn 5UTR act -78
CCC(=O)N1CCc2cc(-c3csc(NC(=O)c4ccco4)n3)ccc21	aSyn 5UTR act -77
CC(=O)Nc1ccc(NC(=O)c2cc(-c3cc(C)cc(C)c3O)n[nH]2)cc1	aSyn 5UTR act -108.2
N#C/C(=C\c1ccco1)c1nc2ccccc2s1	aSyn 5UTR act -308.6
COc1ccc2nc(NC(=O)c3ccc([N+](=O)[O-])o3)sc2c1	aSyn 5UTR act -160.7
Cc1cc(C)c(OCC(=O)Nc2cc(C(=O)O)cc(C(=O)O)c2)cc1C	aSyn 5UTR act -129
O=C(CSc1n[nH]c(-c2ccccn2)n1)Nc1cccc(Cl)c1	none
Cc1cccc2c1-c1sc(C(=O)N3CCCCC3)cc1CO2	aSyn 5UTR act -100
Cc1ccc(-c2nc3ccccc3n3nnnc23)cc1	aSyn 5UTR act -249
N#CC1=C(N)Oc2cc(N)ccc2C1c1cc(Br)cs1 (stereo not given)	aSyn 5UTR act -75
COc1cc2c(cc1NC(=O)Nc1ccccc1)oc1ccccc12	aSyn 5UTR act -66.8
c1ccc(CSCc2cn3ccsc3n2)cc1	aSyn 5UTR act -176
COc1ccc(C(=O)Nc2ccc(Oc3nc(C)nc4sc(-c5ccccc5)cc34)cc2)cc1OC	aSyn 5UTR act -120
C=CCNC(=S)Nc1ccc(N(C)C)cc1	aSyn 5UTR act -70
CC(C)c1ccc(/C=C2\SC(=S)N(CCC(=O)NCCCn3ccnc3)C2=O)cc1	none
O=C(Nc1ccc2oc(-c3ccccc3)nc2c1)C1CCCO1 (stereo not given)	aSyn 5UTR act -161.9
COc1ccc(NC(=O)C(=O)NCC2CCCN2S(=O)(=O)c2ccc(C)cc2)cc1 (stereo not given)	none
CCOc1ccc2nc(NS(=O)(=O)Cc3ccccc3)sc2c1	aSyn 5UTR act -66
O=C(Nc1ccc2c(c1)OCCO2)c1ccc(Cl)c(Cl)c1	aSyn 5UTR act -131
Nc1c2c(nc3sc4c(c13)CCCC4)CCCCCC2	aSyn 5UTR act -82
Cc1ccc(O)c(N=Nc2ccc(S(=O)(=O)N3CCCC3)cc2)c1	aSyn 5UTR act -70
O=[N+]([O-])c1cccc(NC(=S)N2CCc3ccccc3C2)c1	aSyn 5UTR act -120
O=C(Nc1ccc2oc(-c3ccccc3)nc2c1)c1cccnc1	aSyn 5UTR act -161
O=C(COC(=O)/C=C/c1ccccc1[N+](=O)[O-])NC1CCS(=O)(=O)C1 (stereo not given)	aSyn 5UTR act -108.2
CCCc1cc(C(=O)Nc2ccccc2SC)no1	aSyn 5UTR act -155.5
CCN(CC)c1ccc(Nc2nc(-c3cccnc3)cs2)cc1	aSyn 5UTR act -210.1
O=C(CNc1ccc2c(c1)OCO2)N/N=C\c1cn(Cc2ccccc2)c2ccccc12	none
COc1ccccc1NC1=C(Cl)C(=O)N(C2CCCCC2)C1=O	aSyn 5UTR act -91
COc1cc(C(=O)N/N=C/C2CC=CCC2)cc(OC)c1OC (stereo not given)	none
CCN1CCN(c2c(Cl)cccc2NC(=O)c2ccc([N+](=O)[O-])o2)CC1	none
c1ccc2c(c1)CCN(c1nc3cc4c(cc3s1)OCO4)C2	aSyn 5UTR act -121.9
COc1ccccc1C(=O)N(CCC1CCCN1C)c1nc2ccccc2s1 (stereo not given)	aSyn 5UTR act -103
CCC(C)OC(=O)n1ccc(C(=O)Nc2nccs2)n1 (stereo not given)	aSyn 5UTR act -69
CN(C)/C=C1\N=C(c2ccc(Cl)cc2Cl)OC1=O	aSyn 5UTR act -149.1
CN1CCC(=O)N([C@H](CSc2ccc(Br)cc2)c2ccccc2)CC1	aSyn 5UTR act -103.6
CCc1nnc(NC(=O)Nc2ccc(OC)cc2)s1	aSyn 5UTR act -162
CN1CCN(C(=O)c2cc(-c3ccccc3)on2)CC1	aSyn 5UTR act -80
CCCCn1nnc(NC(=O)c2ccc(-c3ccccc3)cc2)n1	aSyn 5UTR act -128.8
O=C(/C=C/c1nc2ccccc2s1)N1CCCCCC1	aSyn 5UTR act -107.1
O=C(Nc1ccc(Cl)c(Cl)c1)OCc1cncs1	aSyn 5UTR act -96.8
Cc1ccc(NC(=O)c2ccc(C(=O)c3ccccc3)cc2)nc1	aSyn 5UTR act -108.9
Cc1ccc(-n2c(C)cc(/C=C3\SC(=O)NC3=O)c2C)cc1	aSyn 5UTR act -174.5
Nc1nc(CSc2ncccn2)nc(Nc2ccccc2)n1	aSyn 5UTR act -147.8
COc1ccc(-c2nn(-c3ccccc3)cc2C(=O)NC(=S)NNC(=O)c2ccncc2)cc1	none
COCCNC(=O)CSc1nc2ccc(N3CCOCC3)cc2c(=O)n1Cc1ccc(OC)cc1	aSyn 5UTR act -80
Fc1ccc(-c2nnc(NC3=NCCCCC3)o2)cc1	none
O=C(Nc1ccc2oc(-c3ccccc3)nc2c1)c1ccc2c(c1)OCCO2	aSyn 5UTR act -66
O=C(Cn1ncc(Cl)c(Cl)c1=O)N1CCc2ccccc21	none
Cc1occc1C(=O)N/N=C/C=C/c1ccc(N(C)C)cc1	aSyn 5UTR act -129
COc1cc(O)oc1C=Nc1ccc(C(=O)O)cc1	aSyn 5UTR act -90.8
O=C(/C=C/Nc1ccc(F)cc1)c1cccs1	aSyn 5UTR act -114.5
O=C(N/N=C/c1c[nH]c2ccccc12)c1ccc(Cl)cc1	aSyn 5UTR act -77.0
COc1cc(SC)ccc1C(=O)Nc1ccc2c(c1)OCO2	aSyn 5UTR act -69
CCc1ccc2oc(-c3cccc(NC(=O)c4cccnc4)c3)nc2c1	aSyn 5UTR act -167
